From the supplement of paper PMC9801561
± gives the standard deviation of the averaged measurements.

System: Escherichia coli Nissle 1917
Assay: area under OmniLog respiration curve over 48 h (OmniLog units x h); higher = more growth / nutrient utilisation; extreme values may be limits of the assay
Conditions: nutrient role: C-Source, amine; incubation: 48 h, 37 °C
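For DuctApe activity index of respiration/growth curve (0 no growth to 9 maximum) in this document: biolog PM4 phosphorus and sulfur plates, tetrazolium violet dye reduction read in the OmniLog every 15 min, kinetic curves scored by DuctApe, each plate run in triplicate.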

SMILES	area under OmniLog respiration curve
NCC(O)c1ccc(O)cc1 (racemic) [D,L-Octopamine]	6.75 ± 3.5
NCCc1ccc(O)cc1 [Tyramine]	33 ± 46
NCCc1ccccc1 [Phenylethylamine]	5.51 ± 1.4

Same assay, conditions: nutrient role: sole nitrogen source (pyruvate carbon); incubation: 48 h, 37 °C

SMILES	area under OmniLog respiration curve
CN [Methylamine]	61 ± 97
NCCc1ccccc1 [b-Phenylethylamine]	11.4 ± 12
O=C1NC(=O)C(=O)C(=O)N1 [Alloxan]	402 ± 390
NCCc1ccc(O)cc1 [Tyramine]	35.9 ± 54
CCN [Ethylamine]	8.5 ± 6.5

Same assay, conditions: nutrient role: sole phosphorus source (pyruvate carbon); incubation: 48 h, 37 °C

SMILES	area under OmniLog respiration curve
O=PO [Hypophosphite]	2600 ± 590
CCOP(=O)(OCC)OCC [Triethyl Phosphate]	4.72
OP(O)(O)=S [Thiophosphate]	9350 ± 660
NCCP(=O)(O)O [2-Aminoethyl Phosphonic acid]	8180 ± 390
CN(CC(=O)O)C(=N)NP(=O)(O)O [Phosphocreatine]	8760 ± 510
OP(O)(=S)S [Dithiophosphate]	9000 ± 660

Same assay, conditions: nutrient role: sole sulfur source (pyruvate carbon); incubation: 48 h, 37 °C

SMILES	area under OmniLog respiration curve
CCSCCC(N)C(=O)O (racemic) [DL-Ethionine]	286 ± 250
OP(O)(O)=S [Thiophosphate]	6760 ± 260
OP(O)(=S)S [Dithiophosphate]	7150 ± 210

System: Escherichia coli Nissle 1917
Assay: DuctApe activity index of respiration/growth curve (0 no growth to 9 maximum) (index 0-9); higher = more growth / nutrient utilisation, active = 3 or more; extreme values may be limits of the assay
Conditions: nutrient role: C-Source, amine; incubation: 48 h, 37 °C

SMILES	DuctApe activity index
NCC(O)c1ccc(O)cc1 (racemic) [D,L-Octopamine]	0 (inactive)
NCCc1ccc(O)cc1 [Tyramine]	0 (inactive)
NCCc1ccccc1 [Phenylethylamine]	0 (inactive)

Same assay, conditions: nutrient role: sole nitrogen source (pyruvate carbon); incubation: 48 h, 37 °C

SMILES	DuctApe activity index
CN [Methylamine]	0 (inactive)
NCCc1ccccc1 [b-Phenylethylamine]	0 (inactive)
O=C1NC(=O)C(=O)C(=O)N1 [Alloxan]	1.67 (inactive)
NCCc1ccc(O)cc1 [Tyramine]	0 (inactive)
CCN [Ethylamine]	0 (inactive)

Same assay, conditions: nutrient role: sole phosphorus source (pyruvate carbon); incubation: 48 h, 37 °C

SMILES	DuctApe activity index
O=PO [Hypophosphite]	4 (active)
CCOP(=O)(OCC)OCC [Triethyl Phosphate]	0 (inactive)
OP(O)(O)=S [Thiophosphate]	8.67 (active)
NCCP(=O)(O)O [2-Aminoethyl Phosphonic acid]	8 (active)
CN(CC(=O)O)C(=N)NP(=O)(O)O [Phosphocreatine]	8.67 (active)
OP(O)(=S)S [Dithiophosphate]	8.67 (active)

Same assay, conditions: nutrient role: sole sulfur source (pyruvate carbon); incubation: 48 h, 37 °C

SMILES	DuctApe activity index
CCSCCC(N)C(=O)O (racemic) [DL-Ethionine]	0 (inactive)
OP(O)(O)=S [Thiophosphate]	7 (active)
OP(O)(=S)S [Dithiophosphate]	7.67 (active)
